Bioassay records as filed in PubChem.
In the library only some 1.3% were active in any assay of this set; here they are far more common.
TRPML1 ag – activates the human TRPML1 channel; Q9GZU1; TRPML1-expressing cells, Ca2+ dye fluorescence, FDSS; activation, % (test concentration not listed); hit rate 0.12% among 410,000; also: 0% is about no effect
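Tetracycline-induced TRPML1-DL cells are seeded and incubated overnight before loading with a no-wash Ca2+ dye and quencher. Agonist activity is taken from the 110 s fluorescence read following compound pin-transfer on an FDSS, before EC80 54-4 challenge.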
IL-2 act – IL-2 activation | IL-2 activation reporter assay, cell-based qHTS; stimulated with anti-CD3/CD4/CD28 beads; in transgenic mouse T cells | activation, % (series mostly up to about 46 µM) | hit rate 0.065% among 360,000 | AID 652025; also: 0% is about no effect
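Unstimulated transgenic mouse T cells, 750 per well, received compound and, after 60 minutes, anti-CD3/anti-CD4 bead plus anti-CD28 stimulation. EGFP and DsRed were quantified after 18 hours.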
TRPML1 blocker – blocks the human TRPML1 channel; hit rate 0.02% among 390,000; AID 624415; TRPML1-inducible cells, Ca2+ dye fluorescence, FDSS; stronger effect = lower value; inhibition of EC80 agonist-evoked calcium signal; Q9GZU1; activity change, negative = inhibition, % (test concentration not listed); in the data active = activity change below about -50%; inconclusive = between about -30% and that limit;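 also: stimulus is agonist 54-4 at its EC80 concentration; % is scaled to controls: 0 for no effect and ±100 for the full control effect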
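Calcium fluorescence in TRPML1-DL cells induced overnight with Tet: a 110 s read after compound pin addition, then a 110 s antagonist read after challenge with 54-4 at 4 uM final (EC80).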
TSG101-PTAP inh – blocks PTAP/TSG101 interaction to inhibit HIV-1 budding; Potency, µM (doses to about 115 µM), for the others: top-dose activity change, negative = inhibition, hits mostly inhibitors; AID 493005; Q99816; Fluorescence polarization, FITC-PTAP peptide / Tsg101 binding; 340,000 tested, under 10 active; active = well fitted inhibition curve with a large enough effect in the main read-out, with a control signal flat, not every such curve was filed as active; inconclusive = small, poorly fitted or top-dose-only effect, or effect the other way, or a change in a side signal; inactive = no such curve, though single readings can be large or run the other way; also: potency is read from the fitted curve at half-maximal effect; % of control where 0% means no effect
Target sequence (Q99816 whole entry, looked up): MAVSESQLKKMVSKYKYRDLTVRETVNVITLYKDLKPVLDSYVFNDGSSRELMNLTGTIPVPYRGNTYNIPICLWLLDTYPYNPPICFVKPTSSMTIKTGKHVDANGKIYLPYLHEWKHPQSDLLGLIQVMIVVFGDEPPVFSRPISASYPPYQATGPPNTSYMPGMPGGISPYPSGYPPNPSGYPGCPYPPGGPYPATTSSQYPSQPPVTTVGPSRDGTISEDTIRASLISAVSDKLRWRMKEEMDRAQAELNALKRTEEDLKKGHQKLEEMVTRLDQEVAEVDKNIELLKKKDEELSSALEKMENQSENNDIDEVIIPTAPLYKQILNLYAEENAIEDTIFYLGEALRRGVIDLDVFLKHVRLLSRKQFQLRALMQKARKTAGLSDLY
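Fluorescence polarization binding of Tsg101 binding domain (10 uM final) to FITC-labeled PTAP peptide (50 nM final) in HEPES pH 7.5 buffer with NaCl, Tween 20, EDTA, TCEP. Compounds added before peptide; binding 20 min at RT.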
BRCA1 expr up – activators of BRCA1 expression | hit rate 1.1% among 380,000 | Potency, µM (doses to about 46.1 µM), for the others: at the highest dose activation, most hits filed as activators | MCF7-BRCA1-FFLuc reporter, luminescence, 48 h; response scale: scaled: vehicle 0%, 10 µM genistein 100%; active = well fitted activation curve with a large enough effect; inconclusive = small, poorly fitted or top-dose-only effect; inactive = no such curve, though single readings can be large or run the other way; also: potency is read from the fitted curve at half-maximal effect; nearly all actives have a fitted effect of over 80% in size
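Reporter cells (MCF7, BRCA1 promoter-firefly luciferase) received library compounds across a concentration series for 48 h. End-point luminescence was measured and concentration-effect curves derived after normalization.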
PKM2 activator – activators of human pyruvate kinase M2 | hit rate 0.34% among 260,000 | P14618 | AID 1631 | purified PKM2, Kinase-Glo ATP luminescence, activation; response scale: 0% is enzyme alone, no compound | Potency, µM (series often up to 57.5 µM), for the others: at the highest dose activation, usual class: activators; active = well fitted activation curve with a large enough effect; inconclusive = small, poorly fitted or top-dose-only effect; inactive = no such curve, though single readings can be large or run the other way; also: potency is read from the fitted curve at half-maximal effect; % is scaled to controls: 0 for no effect and ±100 for the full control effect; nearly all actives have a fitted effect of over 55% in size
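ATP formation by purified human PK-M2, quantified via coupled luciferase luminescence after 1 h at room temperature with 0.1 mM ADP and 0.5 mM PEP final.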
* marks the source's active call; other numbers are inactive results; [ ] = another dose, or the depositor's remark. Rule as the data show it, unless noted: active = activation above about 50%; inconclusive = mostly about 30% to 49%; inactive = weaker than that.

What do the screens show for `O=C(CSc1nnc(-c2ccc(OC(F)F)cc2)o1)N1CCOCC1`?
TRPML1 ag: 0; IL-2 act: 3; TRPML1 blocker: -6; TSG101-PTAP inh: -10%; BRCA1 expr up: 13µM*; PKM2 activator: -1%

How did CCOC(=O)c1c(C)c(-c2ccccc2)n(CC(=O)Nc2cc(C)ccc2OC)c1C do in these assays?
TRPML1 ag: 1; TRPML1 blocker: -3; BRCA1 expr up: 21%

How did Cn1c(SCc2ccccc2F)nnc1-c1ccccn1 do in these assays?
TRPML1 ag: -1; IL-2 act: 0; TRPML1 blocker: 14; TSG101-PTAP inh: -1%; BRCA1 expr up: 11µM*; PKM2 activator: 17%

What do the screens show for `CCCn1c(N)c(C(=O)CSc2nc(C)cs2)c(=O)n(C)c1=O`?
TRPML1 ag: 0; IL-2 act: 0; TRPML1 blocker: 10; TSG101-PTAP inh: -3%; BRCA1 expr up: 13%; PKM2 activator: 16µM*

How did CN1/C(=C/C=C(C#N)C#N)C(C)(C)c2ccccc21 do in these assays?
TRPML1 ag: 0; IL-2 act: 115*; TRPML1 blocker: -3; TSG101-PTAP inh: inconclusive; BRCA1 expr up: 2%; PKM2 activator: -2%

What do the screens show for `CCc1cccc(NS(=O)(=O)c2ccc3c(c2)oc(=O)n3C)c1`?
TRPML1 ag: 0; IL-2 act: 0; TRPML1 blocker: -11; TSG101-PTAP inh: -9%; BRCA1 expr up: -23%; PKM2 activator: 3.2µM*

Results for CCc1ccccc1NC(=O)c1ccc2[nH]c(C)c(C)c2c1 ?
TRPML1 ag: 0; TRPML1 blocker: 4; BRCA1 expr up: 8.9µM*

What do the screens show for `CCn1c(SCC(=O)NCc2ccco2)nnc1-c1cccc(N(C)C)c1`?
TRPML1 ag: -1; BRCA1 expr up: -1%

What do the screens show for `O=C(CCCOc1ccccc1)Nc1nc2ccccc2[nH]1`?
TRPML1 ag: 0; IL-2 act: 0; TRPML1 blocker: -4; TSG101-PTAP inh: 1%; BRCA1 expr up: 6.3µM*; PKM2 activator: -4%

How did O=C(CSc1nc(=O)n2cc(Cl)ccc2n1)Nc1ccc2c(c1)OCCO2 do in these assays?
TRPML1 ag: -1; IL-2 act: -1; TRPML1 blocker: 9; TSG101-PTAP inh: -2%; BRCA1 expr up: -18%

How did Cc1ccccc1OCc1nnc2c3cnn(C)c3ncn12 do in these assays?
TRPML1 ag: 0; IL-2 act: -1; TRPML1 blocker: -8; TSG101-PTAP inh: -3%; BRCA1 expr up: inconclusive; PKM2 activator: 28µM*

Results for O=C(CSc1n[nH]c(-c2cccs2)n1)N1CCN(S(=O)(=O)c2ccccc2)CC1 ?
TRPML1 ag: 0; IL-2 act: -1; TRPML1 blocker: 12; TSG101-PTAP inh: -4%; BRCA1 expr up: -5%[1.84 µM]; PKM2 activator: 25µM*

Results for Cc1ccc(Cn2c(C(=O)O)c(CNC3CCCCCC3)c3ccc(C)cc32)cc1 ?
TRPML1 ag: 0; TRPML1 blocker: -6; BRCA1 expr up: 3%

How did O=C(COc1ccccc1C(=O)Nc1ccccc1)Nc1ccc2ccccc2c1 do in these assays?
TRPML1 ag: 0; BRCA1 expr up: -44%

How did CCOc1ccc(S(=O)(=O)Nc2ccc(-c3ccc(OC)nn3)cc2)cc1 do in these assays?
TRPML1 ag: 2; TRPML1 blocker: -27

What do the screens show for `O=C(Nc1nccs1)OCc1ccccc1`?
TRPML1 ag: 1; IL-2 act: -1; TRPML1 blocker: 18; TSG101-PTAP inh: -4%; BRCA1 expr up: 14µM*

Results for CCc1ccc(/C=C2\CN(CC)Cc3c2nc2ccccc2c3C(=O)O)cc1 ?
TRPML1 ag: 0; IL-2 act: 0; TRPML1 blocker: -11; TSG101-PTAP inh: -12%; BRCA1 expr up: -2%; PKM2 activator: 13µM*

What do the screens show for `O=C(O)Cn1c(SCc2ccccc2)nc2ccccc21`?
TRPML1 ag: 0; IL-2 act: 1; TRPML1 blocker: 6; TSG101-PTAP inh: -1%; BRCA1 expr up: 38%; PKM2 activator: -11%

What do the screens show for `CCCCOC(=O)c1ccc(N=Nc2c(C)c(C#N)c(O)[nH]c2=O)cc1`?
TRPML1 ag: 0; IL-2 act: 107*; TRPML1 blocker: 9; TSG101-PTAP inh: inconclusive; BRCA1 expr up: -8%; PKM2 activator: 1%

How did Cc1ccc(N=Cc2cccc(O)c2O)c(C)c1 do in these assays?
TRPML1 ag: -1; BRCA1 expr up: -55%; PKM2 activator: 13µM*

Results for CCCCCOc1ccc(CSc2ncn[nH]2)cc1 ?
TRPML1 ag: 2; IL-2 act: 1; TRPML1 blocker: -1; TSG101-PTAP inh: -5%; BRCA1 expr up: 2.8µM*; PKM2 activator: 0%

What do the screens show for `COc1ccc2cc(CCNC(=O)c3ccco3)c(=O)[nH]c2c1`?
TRPML1 ag: -1; IL-2 act: 2; TRPML1 blocker: -10; TSG101-PTAP inh: -1%; BRCA1 expr up: 102%; PKM2 activator: -2%

Results for O=C(O)c1ccc(-n2ncc3c2/C(=C/c2cccc([N+](=O)[O-])c2)CC3)cc1 ?
TRPML1 ag: -1; IL-2 act: 1; TRPML1 blocker: -6; TSG101-PTAP inh: -6%; BRCA1 expr up: 6.3µM*; PKM2 activator: 4%

How did COc1cc(CN2CCN(S(=O)(=O)c3ccccc3)CC2)cc(OC)c1O do in these assays?
TRPML1 ag: -1; TRPML1 blocker: -19

Results for COc1ccc2c(c1)C=C/C2=C/c1ccc(N(C)C)cc1 ?
TRPML1 ag: 0; BRCA1 expr up: 80%

What do the screens show for `O=c1c(-c2ccc(F)cc2)coc2cc(O)ccc12`?
TRPML1 ag: 0; IL-2 act: -2; TRPML1 blocker: -10; TSG101-PTAP inh: -10%; BRCA1 expr up: 11µM*; PKM2 activator: -19%

Results for O=C1C(Cl)=C(NCCc2ccccc2)C(=O)N1CCc1ccccc1 ?
TRPML1 ag: 0; IL-2 act: 5; TRPML1 blocker: -2; TSG101-PTAP inh: -3%; BRCA1 expr up: 7.9µM*; PKM2 activator: -10%

How did CC(C)(C)n1ncc2c(=O)n(Cc3ccc(C(F)(F)F)cc3)cnc21 do in these assays?
TRPML1 ag: 2; TRPML1 blocker: 10

What do the screens show for `CCOc1ccccc1NCc1nnc2n1CCCCC2`?
TRPML1 ag: 0; TRPML1 blocker: -13; BRCA1 expr up: 13%

What do the screens show for `C=C1C=C(C(F)(F)F)n2ncc(C(=O)NCc3ccc(F)cc3)c2N1`?
TRPML1 ag: -1; BRCA1 expr up: -10%
